Laboratory results reported in PubChem BioAssay AID1159580 (chemical genetic matrix, 2015).
Screen size: about 5,500 compounds; about 2,000 (36%) were called active. Another 18% or so got no clear call; they are omitted. No stated cut-off is given here; in the data, active means normalized growth mostly below about 0.91 (no sharp cut-off); inconclusive means no clear call, values can overlap the other calls; inactive means mostly above about 0.92. Some of the results follow.

Assay: chemical genetic growth profiling, strain panel (AID 1159580);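 further: tested at 20 µM; growth read once vehicle control cultures reached saturation at 30 °C; 1 = growth at the plate median or of vehicle wells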
Conditions: S. cerevisiae deletion strains, growth OD

Measured: normalized growth

O=c1oc2cc(O)ccc2s1
active: locus YCL029C, strain bik1, stronger effect = lower value 0.899 | locus YDR101C, strain arx1, stronger effect = lower value 0.899 | locus YDR318W, strain mcm21, stronger effect = lower value 0.911
inactive: locus YAL013W, strain DEP1, stronger effect = lower value 0.999 | locus YAL021C, strain ccr4, stronger effect = lower value 1.06 | locus YAL026C, strain drs2, stronger effect = lower value 1 | locus YAL030W, strain snc1, stronger effect = lower value 0.995 | locus YBL061C, strain skt5, stronger effect = lower value 1.01 | locus YBR009C, strain hhf1, stronger effect = lower value 0.972 | locus YBR021W, strain FUR4, stronger effect = lower value 1.03 | locus YBR023C, strain chs3, stronger effect = lower value 1.01 | locus YBR171W, strain sec66, stronger effect = lower value 1.02 | locus YBR229C, strain ROT2, stronger effect = lower value 0.966 | locus YBR231C, strain swc5, stronger effect = lower value 0.965 | locus YBR279W, strain paf1, stronger effect = lower value 0.999 | locus YCL011C, strain gbp2, stronger effect = lower value 0.988 | locus YCL016C, strain dcc1, stronger effect = lower value 0.993 | locus YCL061C, strain MRC1, stronger effect = lower value 0.997 | locus YCL069W, strain vba3, stronger effect = lower value 1.01 | locus YCR088W, strain abp1, stronger effect = lower value 1.01 | locus YDL005C, strain med2, stronger effect = lower value 1.04 | locus YDL035C, strain GPR1, stronger effect = lower value 0.945 | locus YDL040C, strain nat1, stronger effect = lower value 1 | locus YDL074C, strain BRE1, stronger effect = lower value 0.962 | locus YDL101C, strain DUN1, stronger effect = lower value 0.967 | locus YDL134C, strain PPH21, stronger effect = lower value 0.972 | locus YDL185W, strain tfp1, stronger effect = lower value 0.955 | locus YDL192W, strain arf1, stronger effect = lower value 0.954 | locus YDR001C, strain nth1, stronger effect = lower value 1.01 | locus YDR069C, strain doa4, stronger effect = lower value 0.998 | locus YDR137W, strain rgp1, stronger effect = lower value 1.02 | locus YDR150W, strain NUM1, stronger effect = lower value 0.993 | locus YDR159W, strain sac3, stronger effect = lower value 0.941 | locus YDR162C, strain NBP2, stronger effect = lower value 0.968 | locus YDR195W, strain ref2 1.12 | locus YDR297W, strain sur2, stronger effect = lower value 1.01 | locus YDR334W, strain swr1, stronger effect = lower value 1.01 | locus YDR335W, strain msn5, stronger effect = lower value 0.99 | locus YDR388W, stronger effect = lower value 0.947 | locus YDR392W, strain spt3, stronger effect = lower value 0.953 | locus YDR502C, strain sam2, stronger effect = lower value 0.934 | locus YEL003W, strain gim4, stronger effect = lower value 0.999 | locus YEL037C, strain rad23, stronger effect = lower value 0.998 | locus YEL061C, strain CIN8 (second series), stronger effect = lower value 1.01 | locus YEL061C, strain CIN8, stronger effect = lower value 0.98 | locus YER015W, strain faa2, stronger effect = lower value 0.975 | locus YER016W, strain bim1, stronger effect = lower value 0.989 | locus YER110C, stronger effect = lower value 0.968 | locus YER111C, strain swi4, stronger effect = lower value 0.996 | locus YER155C, strain BEM2 (second series), stronger effect = lower value 0.988 | locus YER155C, strain BEM2, stronger effect = lower value 0.973 | locus YER167W, strain BCK2, stronger effect = lower value 0.965 | locus YFR010W, strain ubp6, stronger effect = lower value 0.978 | locus YGL078C, strain dbp3, stronger effect = lower value 0.96 | locus YGL086W, strain mad1, stronger effect = lower value 0.932 | locus YGL167C, strain pmr1, stronger effect = lower value 1.02 | locus YGL173C, strain kem1, stronger effect = lower value 0.967 | locus YGL227W, strain vid30, stronger effect = lower value 1 | locus YGL240W, strain doc1, stronger effect = lower value 0.967 | locus YGL248W, strain PDE1, stronger effect = lower value 0.985 | locus YGL253W, strain hxk2, stronger effect = lower value 1 | locus YGR078C, strain PAC10, stronger effect = lower value 0.969 | locus YGR135W, strain pre9, stronger effect = lower value 0.898 | locus YGR229C, strain SMI1, stronger effect = lower value 0.965 | locus YGR252W, strain gcn5, stronger effect = lower value 0.956 | locus YHR013C, strain ard1, stronger effect = lower value 1.1 | locus YHR027C, strain rpn1, stronger effect = lower value 0.998 | locus YHR030C, strain SLT2, stronger effect = lower value 0.983 | locus YHR079C, strain IRE1 (second series), stronger effect = lower value 0.942 | locus YHR094C, strain hxt1, stronger effect = lower value 0.966 | locus YHR129C, strain ARP1, stronger effect = lower value 0.966 | locus YHR142W, strain chs7, stronger effect = lower value 1.04 | locus YHR200W, strain rpn10, stronger effect = lower value 0.927 | locus YIL066C, strain RNR3, stronger effect = lower value 0.946 | locus YIL073C, strain SPO22, stronger effect = lower value 0.996 | locus YIL125W, strain kgd1, stronger effect = lower value 0.982 | locus YIR030C, strain dcg1, stronger effect = lower value 0.962 | locus YJL092W, strain hpr5, stronger effect = lower value 0.988 | locus YJL095W, strain BCK1 (second series), stronger effect = lower value 1.02 | locus YJL095W, strain BCK1, stronger effect = lower value 0.933 | locus YJL115W, strain asf1, stronger effect = lower value 1.03 | locus YJL129C, strain trk1, stronger effect = lower value 1.03 | locus YJL134W, strain LCB3, stronger effect = lower value 0.976 | locus YJL154C, strain vps35, stronger effect = lower value 1.02 | locus YJL164C, strain tpk1, stronger effect = lower value 1.01 | locus YJL166W, strain qcr8, stronger effect = lower value 0.99 | locus YJL168C, strain set2, stronger effect = lower value 0.961 | locus YJL187C, strain SWE1 (second series), stronger effect = lower value 0.952 | locus YJL187C, strain SWE1, stronger effect = lower value 1
